Shown are actives, neighbours in structure and some others; about 3.9% of the full set was active somewhere.
KKLEB cytotox: cytotoxicity in KKLEB CF airway cells, primary screen, cytotoxicity control for CF NF-kB inhibitor project, cell-based, uHTS, fluorescence assay plates; KKLEB CF airway cells viability, ATPlite luminescence, overnight; hits give low values; cells stimulated with P. aeruginosa culture filtrate; activity change (cytotoxicity), % at 5 µM; hit rate 0.36% among 360,000;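 active means corrected activity change at or below -50% at 5 µM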
TROY signal inh: inhibitors of TROY-driven NF-kB signaling, primary screen, Q293 LMP1-TROYcd cells, NF-kB luciferase, uHTS; Q293 LMP1-TROYcd NF-kB luciferase reporter, 4 h; inhibition, % at 10 µM; hit rate 0.98% among 360,000; AID 1347056, 2019;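 active means compounds whose plate-normalised and pattern-corrected inhibition of the luciferase reporter signal at the single screening dose is 50% or more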
CF NFkB inh: inhibitors of PAF-induced NF-kB signaling, primary screen, cell-based, GFP fluorescence, uHTS; KKLEB NF-kB-GFP reporter, GFP fluorescence overnight; hit rate 0.86% among 360,000; inhibition, % at 5 µM;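 active means at least 50% inhibition at 5 µM, scaled per plate between neutral and stimulator controls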;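 further: PAF is a Pseudomonas aeruginosa culture filtrate used as stimulus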
TWEAK Fn14 block: inhibitors of TWEAK-Fn14 signaling, primary screen, luciferase reporter cells, uHTS. hit rate 2% among 360,000. TWEAK-stimulated Fn14 reporter cells, luciferase luminescence, 8 h. AID 1159606, 2016. inhibition, % at 10 µM; in the data active means inhibition above about 50%
Peg3 prom inh: Peg3 promoter-driven luciferase inhibitors, primary screen, cell-based, HeLa, luciferase luminescence. HeLa PEG-Prom luciferase reporter, overnight. inhibition, % at 20 µM. hit rate 1.7% among 360,000. AID 588405, 2011;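 active means inhibition of at least 50% at 20 µM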
HIF-2a inh: HIF-2a reporter inhibitors, primary screen, luminescence, 786-0 RCC cells. 786-0 RCC cells HIF-2a reporter, luciferase luminescence, overnight. inhibition, % at 18.8 µM. hit rate 0.72% among 360,000. AID 624352, 2012;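 active means inhibition of the luminescence signal of 40% or more relative to plate controls, in a single-dose primary screen at 18.75 µM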
Of the large screens only hits and unclear results are named; the others gave an inactive call.

CC(=O)Nc1ccc(S(=O)(=O)NCC(=O)NCCCc2ccccc2)cc1	TWEAK Fn14 block 51
NC(Cc1ccc(C(F)(F)F)cc1)c1csc(NC(=O)Nc2ccccc2Cc2ccccc2)n1 (centres undefined)	KKLEB cytotox -92, CF NFkB inh 92, Peg3 prom inh 118
CCOC(=O)C(CCCOc1ccccc1)C(=O)OCC	TWEAK Fn14 block 63 (no result: TROY signal inh)
COc1ccc(Nc2ncnc3sc(-c4ccccc4)cc23)cc1OC	TWEAK Fn14 block 51
O=C(c1ccc2c(=O)n(CCc3ccccc3)c(=O)[nH]c2c1)N1CCN(c2ccc(F)cc2)CC1	TROY signal inh 57.7, TWEAK Fn14 block 74.4
CSCC[C@H](NC(=O)OC(C)(C)C)C(=O)N/N=C/c1cccc2nccnc12	TWEAK Fn14 block 93
Cc1occc(=O)c1OC(=O)Nc1ccc(Cl)c(Cl)c1	KKLEB cytotox -65, CF NFkB inh 77, TWEAK Fn14 block 59
O=C(Cc1ccccc1)N/N=C/c1cc(Br)cc(Cl)c1O	Peg3 prom inh 53.4
CCSc1nc(COC(=O)NC)c(COC(=O)NC)n1C	none
COc1ccc2cc3c(N)nn(C(=O)c4cccc([N+](=O)[O-])c4)c3nc2c1	none
COc1cc(S(=O)(=O)Nc2cccnc2)ccc1Cl	none
CCOC(=O)c1cc(C#N)c(SC)nc1C	none
COc1cc(CNCCc2c[nH]c3ccccc23)ccc1OCc1ccc(F)cc1	Peg3 prom inh 111.8
NC(=S)Cc1nc2n(n1)Cc1ccccc1-2	none
CC1CCCC(NC(=O)CCNC(=O)c2ccc([N+](=O)[O-])cc2)C1C (centres undefined)	TWEAK Fn14 block 76
O=S(=O)(c1ccc(-c2csc(Nc3ccc(Br)cc3)n2)cc1)N1CCCC1	TWEAK Fn14 block 61
Cc1ccc(S(=O)(=O)C2(C(=O)N3CCN(c4ccccc4F)CC3)CC2)cc1	TWEAK Fn14 block 65.9
COc1ccc(-c2nc(NC(=O)C3CC(=O)N(c4ccc5c(c4)OCCO5)C3)sc2C)cc1 (centres undefined)	TWEAK Fn14 block 82
CC1(C)Cc2c(sc(NC(=O)c3ccc(C(=O)c4ccccc4)cc3)c2C(N)=O)C(C)(C)N1	Peg3 prom inh 82.9
N#CC(C#N)=C(N)CSc1cccc[n+]1[O-]	none
O=C(c1ccc(CSc2nc3ccncc3[nH]2)cc1)N1CCCCCC1	none
COc1ccccc1CNC(=O)C(=O)c1cn(CC(=O)N2CCCCC2)c2ccccc12	none
CC(C)C[C@H]1COCCS(=O)(=O)N1Cc1cccc(C(F)(F)F)c1	none
Cc1ccc(S(=O)(=O)NNC(=O)c2cccnc2)cc1	none
CC(N)c1csc(NC(=O)Nc2cccc(C(F)(F)F)c2)n1 (centres undefined)	Peg3 prom inh 78
O=C(NCc1ccccc1)C1CC(=O)N(c2ccc(OCC(=O)N3CCCC3)cc2)C1 (centres undefined)	none
COc1ccc(NC(=O)CNC(=O)Cc2cccc3ccccc23)cc1	none
NCc1csc(NC(=O)Nc2cccc(C(F)(F)F)c2)n1	none
COc1ccc(CC(N)c2csc(NC(=O)C(c3ccccc3)c3ccccc3)n2)cc1 (centres undefined)	Peg3 prom inh 98.3
COc1cccc(N2CCN(c3ncnc4c3cnn4-c3ccc(C)cc3C)CC2)c1	KKLEB cytotox -83, TROY signal inh 80, CF NFkB inh 80, TWEAK Fn14 block 106, Peg3 prom inh 102
COc1ccc2nc(NC(=O)c3ccc([N+](=O)[O-])o3)sc2c1	CF NFkB inh 66
O=[N+]([O-])c1ccccc1OCC(O)CNC1CCCC1 (centres undefined)	none
Cn1c(C(=O)N2CCN(c3ccc(Cl)cc3)CC2)cc2c(=O)[nH]c3ccccc3c21	none
Oc1cccc(-c2nnc(-c3cccc(O)c3)nn2)c1	KKLEB cytotox -59.8, TWEAK Fn14 block 84.5
COCCn1c(C)cc(C(=O)COC(=O)c2ccc[nH]c2=O)c1C	TROY signal inh 59, TWEAK Fn14 block 71, Peg3 prom inh 52
O=C(NC1CCCN(Cc2ccccc2F)C1)c1cccs1 (centres undefined)	none
O=C1OC[C@@H]2CCCN2C(=O)[C@@H](CC(=O)N(CCO)Cc2ccccc2)C/C=C\C[C@H]1Cc1ccc(F)cc1	none
O=C(NCCc1ccccc1)c1cc(-c2ccccc2)c(N2CCOCC2)s1	none
Cc1ccc(/C=N/NC(=O)CSc2nc3ccccc3[nH]2)o1	none
COc1ccc(C(=O)N/C(=C\c2cn(S(=O)(=O)N(C)C)c3ccccc23)C(=O)NCCN2CCOCC2)cc1	none
COC(=O)CC1(c2ccccc2)C(=O)c2ccccc2C1=O	none
Cc1ccc(C(=O)SC2=NCCS2)cc1	TWEAK Fn14 block 60
COc1cccc(NC(=O)c2cc3ccccc3oc2=O)c1	TWEAK Fn14 block 86
O=C(O)CNS(=O)(=O)c1ccc2c3c(cccc13)C(=O)N2	none
CN1c2ccccc2C(C)(C)C12C=Cc1cc(O)ccc1O2 (centres undefined)	TWEAK Fn14 block 53.4
COc1ccc(/C=C/c2c([N+](=O)[O-])c(=O)n(C)c(=O)n2C)c(OC)c1	none
CCN(CC)S(=O)(=O)c1cc(NC(=O)CCn2[nH]c(=O)ccc2=O)ccc1C	none
Nc1nc2ccc(C(=O)Nc3ccc(N4CCOCC4)cc3)cc2s1	none
CC(C)C(=O)N1CCN(c2ccc(NC(=O)COc3ccccc3[N+](=O)[O-])cc2)CC1	TWEAK Fn14 block 75, Peg3 prom inh 91
COc1ccc(/C=c2\sc3nc(=O)c(C)nn3c2=O)c(OC)c1	none
CC(OC(=O)CCC(=O)c1cccs1)C(=O)Nc1ccc(Cl)cn1 (centres undefined)	none
COC(=O)Nc1nc2ccc(C(=O)c3cccs3)cc2[nH]1	CF NFkB inh 60
c1ccc2c(Nc3nc(N4CCOCC4)c4ccccc4n3)cccc2c1	TWEAK Fn14 block 52.0
